Results: PubChem BioAssay (NCATS)
Results filed as inconclusive are left out. Active and inactive are the calls of the source. The call rests on the fitted dose curve; in most records, active means well fitted inhibition curve with a large enough effect; inconclusive means small, poorly fitted or top-dose-only effect; inactive means no such curve, though single readings can be large or run the other way.

Target: Aldehyde dehydrogenase 1A1 (Homo sapiens) (UniProt P00352)
Assay: qHTS for Inhibitors of the Aldehyde Dehydrogenase Family (ALDH1A1) Confirmatory screens (AID 2061316); further: nearly all actives have a fitted effect of over 65% in size
Conditions: ALDH inhibition qHTS; series mostly up to 47.3 µM; activity change, negative = inhibition: at the top concentration
On the % scale 0 is the no-effect control and ±100 the full control effect; potency means the concentration at half of the fitted maximal effect.

Row | Compound | Potency | activity change, negative = inhibition
1 | Cc1cc(C)c(OP(=O)(OCc2c(-c3ccccc3)no[n+]2[O-])Oc2c(C)cc(C)cc2C)c(C)c1 | 2.01 µM (active) | 
2 | O=[N+]([O-])/C=C/c1ccc2c(c1)OCO2 | 3.57 µM (active) | 
3 | CC1=C(C)C(=O)C(CC[C@](C)(O)CCC[C@H](C)CCC[C@H](C)CCCC(C)C)=C(C)C1=O |  | 3.77% (inactive)
4 | CCCn1c(C)c(C(=O)c2ccc3ccccc3c2)c2ccccc21 |  | 2.64% (inactive)
5 | CCOc1ccc(CCNC(=O)c2cc3ccncc3n2Cc2cccc(C)n2)cc1OCC |  | -4.98% (inactive)
6 | C[C@H]1O[C@@H](O[C@H]2CC[C@]3(CO)C4CC[C@]5(C)[C@@H](C6=CC(=O)OC6)CC[C@]5(O)[C@@H]4CC[C@H]3C2)[C@H](O)[C@H](O)[C@@H]1O[C@@H]1O[C@H](CO)[C@@H](O)[C@H](O)[C@H]1O (some centres not stated) |  | -12.4% [at 16 µM] (inactive)
7 | N#Cc1nc(-c2cccc3ccccc23)oc1NCc1ccccc1 | 7.12 µM (active) | 
